# According to the supplement of paper PMC10037445:
# Over roughly 2,900 compounds, “NF-kB SEAP reporter activity, fold change vs agonist alone” has its median near 0.99; the highest 2% begin near 2.6. This is one part of a sample in which the highest values are shown more often than they occur.
# Experiments:
# RAW-Dual [1] = assay: NF-kB SEAP reporter activity, fold change vs agonist alone; cytotoxicity flag (confluency mask): not cytotoxic; higher = enhanced NF-kB activity
# Summary of the method: (§1)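 Supernatant from RAW-Dual macrophages was read after 20 hours for IRF by QuantiLuc luminescence and for NF-κB by QuantiBlue absorbance at 620 nm. The cells (50,000 cells/well in DMEM, 384-well plates, 37 °C, 5% CO2) had received 50 nL of library stock by pin tool and, 1 h later, a PRR agonist. Reporter activity is expressed relative to agonist-alone wells as fold change, and wells were flagged cytotoxic if IncuCyte confluency was under 70% of agonist controls in both mask sets.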
# RAW-Dual [2] = assay: NF-kB SEAP reporter activity, fold change vs agonist alone; higher = enhanced NF-kB activity
# Summary of the method: as §1
# RAW-Dual [3] = assay: NF-kB SEAP reporter activity, fold change vs agonist alone; cytotoxicity flag (confluency mask): cytotoxic (confluency <70% of control); higher = enhanced NF-kB activity
# Summary of the method: as §1
# [4] = agonist: ODN 1826 (TLR9) 0.5 ug/mL
# [5] = agonist: Pam2CSK4 (TLR2/6) 0.1 ug/mL
# [6] = agonist: Pam3CSK4 (TLR2/1) 0.1 ug/mL
# [7] = library stock concentration (final ~1000-fold dilution): 2 mM, cytotoxicity flag (confluency mask): not cytotoxic, agonist: Imiquimod (TLR7) […]
# [8] = library stock concentration (final ~1000-fold dilution): 2 mM, cytotoxicity flag (confluency mask): not cytotoxic, agonist: MPLA (TLR4) […]
# [9] = library stock concentration (final ~1000-fold dilution): 10 mM, cytotoxicity flag (confluency mask): not cytotoxic, agonist: Imiquimod (TLR7) […]
# [10] = library stock concentration (final ~1000-fold dilution): 10 mM, cytotoxicity flag (confluency mask): not cytotoxic, agonist: MPLA (TLR4) […]
# [11] = library stock concentration (final ~1000-fold dilution): 10 mM, cytotoxicity flag (confluency mask): cytotoxic (confluency <70% of control), agonist: Imiquimod (TLR7) […]
# [12] = library stock concentration (final ~1000-fold dilution): 10 mM, cytotoxicity flag (confluency mask): cytotoxic (confluency <70% of control), agonist: MPLA (TLR4) […]
compound,measurement,setting,value
C/C=C1/C2C=C(C)CC1(N)c1ccc(=O)[nH]c1C2 (stereo unspecified) (library stock concentration (final ~1000-fold dilution): 2 mM),NF-kB SEAP reporter activity,RAW-Dual [1]; agonist: LPS (TLR4) 0.1 ug/mL,1.33
same,NF-kB SEAP reporter activity,RAW-Dual [1]; [4],1.01
same,NF-kB SEAP reporter activity,RAW-Dual [1]; [5],1.14
same,NF-kB SEAP reporter activity,RAW-Dual [1]; [6],1.01
C/C=C1/C2C=C(C)CC1(N)c1ccc(=O)[nH]c1C2 (stereo unspecified),NF-kB SEAP reporter activity,RAW-Dual [2]; [7],0.822
same,NF-kB SEAP reporter activity,RAW-Dual [2]; [8],1.1
CC1c2cccc(O)c2C(=O)C2=C(O)C3(O)C(=O)C(C(N)=O)=C(O)C(N(C)C)C3C(O)C21.CC1c2cccc(O)c2C(=O)C2=C(O)C3(O)C(=O)C(C(N)=O)=C(O)C(N(C)C)C3C(O)C21.CCO.Cl.Cl.O (stereo unspecified),NF-kB SEAP reporter activity,RAW-Dual [2]; [9],0.998
same,NF-kB SEAP reporter activity,RAW-Dual [2]; [10],1.13
CC1c2cccc(O)c2C(=O)C2=C(O)C3(O)C(=O)C(C(N)=O)=C(O)C(N(C)C)C3C(O)C21.CC1c2cccc(O)c2C(=O)C2=C(O)C3(O)C(=O)C(C(N)=O)=C(O)C(N(C)C)C3C(O)C21.CCO.Cl.Cl.O (stereo unspecified) (library stock concentration (final ~1000-fold dilution): 10 mM),NF-kB SEAP reporter activity,RAW-Dual [1]; agonist: LPS (TLR4) 0.1 ug/mL,1.6
same,NF-kB SEAP reporter activity,RAW-Dual [1]; [4],0.969
same,NF-kB SEAP reporter activity,RAW-Dual [1]; [5],1.26
same,NF-kB SEAP reporter activity,RAW-Dual [1]; [6],0.938
O=C(O)/C(S)=C/c1c[nH]c2ccc(F)cc12 (library stock concentration (final ~1000-fold dilution): 10 mM),NF-kB SEAP reporter activity,RAW-Dual [1]; agonist: LPS (TLR4) 0.1 ug/mL,0.886
same,NF-kB SEAP reporter activity,RAW-Dual [1]; [4],0.864
same,NF-kB SEAP reporter activity,RAW-Dual [1]; [5],0.988
same,NF-kB SEAP reporter activity,RAW-Dual [1]; [6],0.934
O=C(O)/C(S)=C/c1c[nH]c2ccc(F)cc12,NF-kB SEAP reporter activity,RAW-Dual [2]; [9],0.865
same,NF-kB SEAP reporter activity,RAW-Dual [2]; [10],1.08
COC(=O)C1=C(C)NC(C)=C(C(=O)OCCN2CCN(C(c3ccccc3)c3ccccc3)CC2)C1c1cccc([N+](=O)[O-])c1.Cl.Cl (stereo unspecified) (library stock concentration (final ~1000-fold dilution): 10 mM),NF-kB SEAP reporter activity,RAW-Dual [1]; agonist: LPS (TLR4) 0.1 ug/mL,0.834
same,NF-kB SEAP reporter activity,RAW-Dual [1]; [4],0.364
same,NF-kB SEAP reporter activity,RAW-Dual [1]; [5],0.241
same,NF-kB SEAP reporter activity,RAW-Dual [1]; [6],0.405
COC(=O)C1=C(C)NC(C)=C(C(=O)OCCN2CCN(C(c3ccccc3)c3ccccc3)CC2)C1c1cccc([N+](=O)[O-])c1.Cl.Cl (stereo unspecified),NF-kB SEAP reporter activity,RAW-Dual [2]; [9],0.58
same,NF-kB SEAP reporter activity,RAW-Dual [2]; [10],0.873
CN(C)CCOC(c1ccccc1)c1ccccc1.Cl (library stock concentration (final ~1000-fold dilution): 10 mM),NF-kB SEAP reporter activity,RAW-Dual [1]; agonist: LPS (TLR4) 0.1 ug/mL,1.27
same,NF-kB SEAP reporter activity,RAW-Dual [1]; [4],0.728
same,NF-kB SEAP reporter activity,RAW-Dual [1]; [5],0.917
same,NF-kB SEAP reporter activity,RAW-Dual [1]; [6],1.1
CN(C)CCOC(c1ccccc1)c1ccccc1.Cl,NF-kB SEAP reporter activity,RAW-Dual [2]; [9],1.39
same,NF-kB SEAP reporter activity,RAW-Dual [2]; [10],0.886
Cl.Cl.Cn1cc(CNCC2CCN(c3ncc(C(=O)NO)cn3)CC2)c2ccccc21 (library stock concentration (final ~1000-fold dilution): 10 mM),NF-kB SEAP reporter activity,RAW-Dual [3]; agonist: LPS (TLR4) 0.1 ug/mL,7.01
same,NF-kB SEAP reporter activity,RAW-Dual [3]; [4],1.95
same,NF-kB SEAP reporter activity,RAW-Dual [3]; [5],1.13
same,NF-kB SEAP reporter activity,RAW-Dual [3]; [6],1.93
Cn1cc(CC(N)C(=O)O)c2ccccc21 (stereo unspecified),NF-kB SEAP reporter activity,RAW-Dual [2]; [7],0.994
same,NF-kB SEAP reporter activity,RAW-Dual [2]; [8],1.05
Cl.Cn1cc(C(=O)C2CCc3nc[nH]c3C2)c2ccccc21 (stereo unspecified),NF-kB SEAP reporter activity,RAW-Dual [2]; [9],0.775
same,NF-kB SEAP reporter activity,RAW-Dual [2]; [10],0.816
Cl.Cl.Cn1cc(CNCC2CCN(c3ncc(C(=O)NO)cn3)CC2)c2ccccc21,NF-kB SEAP reporter activity,RAW-Dual [2]; [11],2.52
same,NF-kB SEAP reporter activity,RAW-Dual [2]; [12],2.65
Cl.Cn1cc(C(=O)C2CCc3nc[nH]c3C2)c2ccccc21 (stereo unspecified) (library stock concentration (final ~1000-fold dilution): 10 mM),NF-kB SEAP reporter activity,RAW-Dual [1]; agonist: LPS (TLR4) 0.1 ug/mL,1.01
same,NF-kB SEAP reporter activity,RAW-Dual [1]; [4],0.67
same,NF-kB SEAP reporter activity,RAW-Dual [1]; [5],0.928
same,NF-kB SEAP reporter activity,RAW-Dual [1]; [6],0.877
Cn1cc(CC(N)C(=O)O)c2ccccc21 (stereo unspecified) (library stock concentration (final ~1000-fold dilution): 2 mM),NF-kB SEAP reporter activity,RAW-Dual [1]; agonist: LPS (TLR4) 0.1 ug/mL,1.05
same,NF-kB SEAP reporter activity,RAW-Dual [1]; [4],1.22
same,NF-kB SEAP reporter activity,RAW-Dual [1]; [5],1.19
same,NF-kB SEAP reporter activity,RAW-Dual [1]; [6],1.05
COc1ccc(CCC(=O)N(c2nccc3ccccc23)C2CCCNC2)cc1 (stereo unspecified),NF-kB SEAP reporter activity,RAW-Dual [2]; [9],1.07
same,NF-kB SEAP reporter activity,RAW-Dual [2]; [10],1.29
COc1ccc(CCC(=O)N(c2nccc3ccccc23)C2CCCNC2)cc1 (stereo unspecified) (library stock concentration (final ~1000-fold dilution): 10 mM),NF-kB SEAP reporter activity,RAW-Dual [1]; agonist: LPS (TLR4) 0.1 ug/mL,1.05
same,NF-kB SEAP reporter activity,RAW-Dual [1]; [4],0.84
same,NF-kB SEAP reporter activity,RAW-Dual [1]; [5],1.09
same,NF-kB SEAP reporter activity,RAW-Dual [1]; [6],1.08
CS(=O)(=O)c1cccc(CC(NC(=O)c2c(Cl)cc3c(c2Cl)CCN(C(=O)c2ccc4ccoc4c2)C3)C(=O)O)c1 (stereo unspecified),NF-kB SEAP reporter activity,RAW-Dual [2]; [9],0.947
same,NF-kB SEAP reporter activity,RAW-Dual [2]; [10],1.04
CS(=O)(=O)c1cccc(CC(NC(=O)c2c(Cl)cc3c(c2Cl)CCN(C(=O)c2ccc4ccoc4c2)C3)C(=O)O)c1 (stereo unspecified) (library stock concentration (final ~1000-fold dilution): 10 mM),NF-kB SEAP reporter activity,RAW-Dual [1]; agonist: LPS (TLR4) 0.1 ug/mL,0.994
same,NF-kB SEAP reporter activity,RAW-Dual [1]; [4],1
same,NF-kB SEAP reporter activity,RAW-Dual [1]; [5],1.03
same,NF-kB SEAP reporter activity,RAW-Dual [1]; [6],0.941
O=[N+]([O-])c1ccc(S(=O)(=O)N2CCN(c3ccnc4cc(Cl)ccc34)CC2)c([N+](=O)[O-])c1 (library stock concentration (final ~1000-fold dilution): 10 mM),NF-kB SEAP reporter activity,RAW-Dual [3]; agonist: LPS (TLR4) 0.1 ug/mL,0.384
same,NF-kB SEAP reporter activity,RAW-Dual [3]; [4],0.333
same,NF-kB SEAP reporter activity,RAW-Dual [3]; [5],0.229
same,NF-kB SEAP reporter activity,RAW-Dual [3]; [6],0.196
O=[N+]([O-])c1ccc(S(=O)(=O)N2CCN(c3ccnc4cc(Cl)ccc34)CC2)c([N+](=O)[O-])c1,NF-kB SEAP reporter activity,RAW-Dual [2]; [11],0.787
same,NF-kB SEAP reporter activity,RAW-Dual [2]; [12],0.37
O=C(/C=C/c1cccc(S(=O)(=O)Nc2ccccc2)c1)NO (library stock concentration (final ~1000-fold dilution): 10 mM),NF-kB SEAP reporter activity,RAW-Dual [3]; agonist: LPS (TLR4) 0.1 ug/mL,5.83
same,NF-kB SEAP reporter activity,RAW-Dual [3]; [4],2.3
same,NF-kB SEAP reporter activity,RAW-Dual [3]; [5],0.848
same,NF-kB SEAP reporter activity,RAW-Dual [3]; [6],1.76
COc1cccc(NC(=O)/C=C/c2ccc(Cl)cc2)c1,NF-kB SEAP reporter activity,RAW-Dual [2]; [9],1.02
same,NF-kB SEAP reporter activity,RAW-Dual [2]; [10],1.04
COc1cccc(NC(=O)/C=C/c2ccc(Cl)cc2)c1 (library stock concentration (final ~1000-fold dilution): 10 mM),NF-kB SEAP reporter activity,RAW-Dual [1]; agonist: LPS (TLR4) 0.1 ug/mL,1.18
same,NF-kB SEAP reporter activity,RAW-Dual [1]; [4],0.828
same,NF-kB SEAP reporter activity,RAW-Dual [1]; [5],0.682
same,NF-kB SEAP reporter activity,RAW-Dual [1]; [6],0.711
